Measurements from PubChem BioAssay AID588342 (National Center for Advancing Translational Sciences (NCATS), 2011).
“And” between values parts separate entries of the source, which are not always exact repeats. Identical values can stand only once. Out of some 360,000 compounds screened, about 25,000 (6.9%) were called active. Another 9% or so got no clear call; they are omitted. The full list was thinned out, with actives kept by preference. Values without a mark were called inactive. Calls come from the whole dose curve; as a rule, active = well fitted inhibition curve with a large enough effect; inconclusive = small, poorly fitted or top-dose-only effect; inactive = flat fitted curve, though single readings scatter.

molecular target: Luciferin 4-monooxygenase (Photinus pyralis) (UniProt P08659); test: qHTS profiling assay for firefly luciferase inhibitor/activator using purifed enzyme and Km concentrations of substrates (counterscreen for miR-21 project); details: purified FLuc, luminescence inhibition; series mostly up to 57.5 µM; activity change, negative = inhibition: at the top concentration; note: nearly all actives have a fitted effect of over 55% in size;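 for activity change, negative = inhibition: plate controls were vehicle for no effect and reference inhibitor for full effect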
Procedure, shortened: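 Biochemical qHTS of compounds, final roughly 60 µM downward over six points, against 10 nM purified firefly luciferase using Km concentrations of substrates (10 uM D-luciferin, 10 uM ATP) in Tris acetate pH 7.5 buffer; luminescence output.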
Potency is the fitted concentration of half-maximal effect.

Luciferin 4-monooxygenase (Photinus pyralis), sequence (P08659 whole entry, looked up): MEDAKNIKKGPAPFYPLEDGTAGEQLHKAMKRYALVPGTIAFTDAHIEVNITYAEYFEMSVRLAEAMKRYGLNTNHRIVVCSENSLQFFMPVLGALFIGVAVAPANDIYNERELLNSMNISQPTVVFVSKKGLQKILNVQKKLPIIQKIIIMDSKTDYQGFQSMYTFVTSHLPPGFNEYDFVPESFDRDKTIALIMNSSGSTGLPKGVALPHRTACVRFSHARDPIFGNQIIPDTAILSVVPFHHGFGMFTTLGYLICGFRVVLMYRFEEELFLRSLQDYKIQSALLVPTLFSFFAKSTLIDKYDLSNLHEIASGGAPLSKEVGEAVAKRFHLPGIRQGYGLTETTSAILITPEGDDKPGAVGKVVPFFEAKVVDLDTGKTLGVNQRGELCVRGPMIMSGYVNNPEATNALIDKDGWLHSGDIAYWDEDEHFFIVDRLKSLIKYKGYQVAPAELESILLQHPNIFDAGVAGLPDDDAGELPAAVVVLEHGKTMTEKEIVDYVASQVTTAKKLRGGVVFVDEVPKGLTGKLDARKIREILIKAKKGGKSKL

Row | Structure (SMILES) | activity change, negative = inhibition [%] | Potency
1 | CCCN(CC(=O)Nc1ccccc1C)C(=O)c1ccc2[nH]c3c(c2c1)CC(C)CC3 (configuration not stated) | -4.18 | –
2 | CCCCN1CC(c2nc3ccccc3n2CCCCOc2ccc(C)cc2C)CC1=O (configuration not stated) | – | inactive
3 | COc1cccc(CNC(=O)CN2C(=O)NC(Cc3ccccc3)(c3ccccc3)C2=O)c1 (configuration not stated) | 0.778 | –
4 | Cc1ccc(CN2CC(C(=O)N3CCN(S(=O)(=O)c4ccccc4)CC3)CC2=O)cc1 (configuration not stated) | -0.636 | –
5 | COc1ccc(NC(=O)c2ccccc2CC[N+](=O)[O-])cc1 | 1.33 | –
6 | O=C(c1ccc(Cl)c(S(=O)(=O)N2CCCCC2)c1)N1CCCCCC1 | -0.389 | –
7 | COc1cc(/C=N/O)ccc1OCc1ccc([N+](=O)[O-])cc1 | – | 2.69 µM (active)
8 | O=C(NCC(c1ccc2c(c1)OCO2)N1CCN(c2ccccc2)CC1)C(=O)Nc1ccccc1F (configuration not stated) | -9.43 | –
9 | COc1ccc(OC)c(-c2csc(-c3c(N)c(C(=O)c4ccccc4)n4ccccc34)n2)c1 | 0.147 | –
10 | C/C(=N/NC(=O)c1cc(Cl)ccc1O)C12CC3CC(CC(C3)C1)C2 | – | 15.1 µM (active)
11 | COc1ccc(C(=O)Nc2nc(-c3ccc(OC)cc3)c(-c3ccc([N+](=O)[O-])cc3)s2)cc1 | 0.4 | –
12 | COCCn1c(C)cc(C(=O)COC(=O)CNC(=O)c2ccco2)c1C | -9.9 | –
13 | CCOCCCNC(=O)c1cc2c(=O)n3ccccc3nc2s1 | -15 | –
14 | CCN(CC)C(=O)CSc1nc2ccccc2n1CC(=O)N1CCN(c2ccccc2OC)CC1 | 7.05 | –
15 | Cc1cccc(NC(=O)Nc2ccc(OCc3ccccc3)cc2)n1 | -1.92 | –
16 | Cc1cccc(C2c3[nH]c4ccccc4c3CCN2C(=O)c2cc(-c3cccn3C)n[nH]2)n1 (configuration not stated) | 2.66 | –
17 | O=C1C2C3C=CC(C3)C2C(=O)N1c1ccc(-c2nc3ccccc3c(=O)o2)cc1 (configuration not stated) | – | 9.53 µM (active)
18 | COc1ccc(/C=N/NC(=O)c2ccc(Cl)cc2)cc1COC(C)=O | -13.1 | –
19 | COc1ccc(-c2cc(C(F)(F)F)n3nc(-c4ccccc4)cc3n2)cc1OC | -0.561 | –
20 | O=C(NCc1cccc(CNC(=O)Nc2cccc(O)c2)c1)Nc1cccc(O)c1 | -18.1 | –
21 | O=C(NCc1ccco1)C1(c2ccc(Cl)cc2)CCCC1 | 5.76 | –
22 | CCc1ccc(N(CC)C(=O)CCn2cnc3onc(-c4ccc(F)cc4)c3c2=O)cc1 | -0.244 | –
23 | Cc1ccccc1NC(=O)CSc1ccc2nnc(-c3ccccn3)n2n1 | -2.1 | –
24 | Cc1ccc(-c2nn(-c3cccc(F)c3)cc2CNCCc2ccncc2)o1 | – | 15.1 µM (active)
25 | Cc1c(O)c(C)c2c(c1O)C(=O)C[C@@H](c1ccccc1)O2 | -0.7 | –
26 | NC(=O)CC[C@@H]1NC(=O)[C@@H]2CCCN2C(=O)c2cc([N+](=O)[O-])cc(F)c2NCCC[C@@H](C(N)=O)NC1=O | -0.328 | –

Row | Structure (SMILES) | activity change, negative = inhibition [%] | Potency
27 | CC1CC(C)CN(CCCNC(=O)c2csc3c2CCCCC3)C1 (configuration not stated) | 0.607 | –
28 | Cc1onc(C(=O)NN)c1-c1csc(COc2ccccc2)n1 | -4.18 | –
29 | Cc1ccc(Cl)cc1-n1ncc2c(N3CCC(C(N)=O)CC3)ncnc21 | -2.86 | –
30 | O=C(CSc1nc2c(c(=O)[nH]1)CN(Cc1ccc(F)cc1)CC2)Nc1ccccc1Cl | -0.468 | –
31 | COC(=O)c1ccccc1NS(=O)(=O)c1ccc2[nH]c(=O)[nH]c2c1 | -2.28 | –
32 | Cn1nc(-c2ccccc2)c2cc([N+](=O)[O-])ccc21 | 5.68 | –
33 | O=[N+]([O-])/C=C/c1ccc2c(ccn2Cc2ccccc2)c1 | – | 13.5 µM (active)
34 | CCOC(=O)c1ccc2c(c1)N(Cc1cccc(OC)c1)C(=O)c1ccccc1S2(=O)=O | 4.9 | –
35 | CCOC(=O)c1ccccc1NC(=O)CCc1c(C)nc2c(c1C)c(=O)n(C)c(=O)n2C | -0.937 | –
36 | Cc1cc2nn(-c3ccc(Cl)cc3)nc2cc1NC(=O)C(C)C | – | 0.379 µM (active)
37 | Cn1c(CCN2CCCCCC2)nc2cc(NC(=O)Nc3ccccc3)ccc21 | – | 21.3 µM (active)
38 | Cc1ccc(CN2CCCn3nc(C(=O)NCc4ccccc4Cl)cc3C2=O)cc1 | -10.7 | –
39 | CCOc1ccc(C(=O)NCC(=O)N2CCN(c3ccc(C(F)(F)F)cn3)CC2)cc1 | 6.42 | –
40 | O=C(N/N=C/c1ccc(OC(=O)c2ccccc2Cl)cc1)c1ccc(O)cc1 | -2.37 | –
41 | Cc1cccc(CSc2nnc(C)c(=O)n2N)c1 | 5.06 | –
42 | CCCC(=O)Nc1ccc2oc(-c3ccc(O)c(Br)c3)nc2c1 | – | 2.39 µM (active)
43 | Cc1ccccc1NC(=O)Cc1nc(COC(=O)c2ccc(C(F)(F)F)cc2)cs1 | 3.93 | –
44 | O=C(CCNC(=O)c1ccc([N+](=O)[O-])cc1)NC1CCCCC1 | -0.597 | –
45 | O=S(=O)(NCCc1nnc2ccc(SCc3ccc(Cl)cc3Cl)nn12)c1ccccc1 | -3.8 | –
46 | COc1cccc(C(=O)N2CCC(n3nccc3NC(=O)C3CCOC3)CC2)c1 (configuration not stated) | 1.7 | –
47 | CC(C)C12CN3CC(C(C)C)(CN(C1)C3c1ccc(OCc3ccccc3)cc1)C2=O (configuration not stated) | -0.194 | –
48 | O=C1Nc2cc(C(=O)N3CCC(N4CCCCC4)CC3)ccc2S/C1=C\c1ccccc1 | -1.4 | –
49 | Brc1ccc(-c2noc(-c3ccccc3)n2)o1 | – | 2.13 µM (active) and 1.35 µM (active)
50 | CCc1ccc(NC(=O)CCS(=O)(=O)c2cc3c(cc2Cl)NC(=O)CO3)cc1 | 0.0113 | –
51 | Cc1ccc(Nc2nc3ccccc3nc2-n2nc(C)cc2C)c(Cl)c1 | -1.86 | –
52 | Cc1cc(C)cc(OCC(=O)NNC(=O)c2cc3ccccc3oc2=O)c1 | -3.62 | –
